Measurements published in PubChem BioAssay AID1159580 (chemical genetic matrix, 2015).
The whole screen tested about 5,500 compounds, of which about 2,000 (36%) were called active. Another 18% or so got no clear call; they are omitted. Cut-off read from the data, not from the text of the source: active = normalized growth mostly below about 0.91 (no sharp cut-off); inconclusive = no clear call, values can overlap the other calls; inactive = mostly above about 0.92. The list shows a part of the results.

Test: chemical genetic growth profiling, strain panel (AID 1159580);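 note: tested at 20 µM; growth read once vehicle control cultures reached saturation at 30 °C; 1 = growth at the plate median or of vehicle wells; lower values mean less growth of the strain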
Settings: growth OD
[1] = S. cerevisiae deletion strains, locus YDL101C, strain DUN1, stronger effect = lower value
[2] = S. cerevisiae deletion strains, locus YHR030C, strain SLT2, stronger effect = lower value
[3] = S. cerevisiae deletion strains, locus YAL013W, strain DEP1, stronger effect = lower value
[4] = S. cerevisiae deletion strains, locus YBR229C, strain ROT2, stronger effect = lower value
[5] = S. cerevisiae deletion strains, locus YDR150W, strain NUM1, stronger effect = lower value
[6] = S. cerevisiae deletion strains, locus YEL061C, strain CIN8, stronger effect = lower value
[7] = S. cerevisiae deletion strains, locus YGR078C, strain PAC10, stronger effect = lower value
[8] = S. cerevisiae deletion strains, locus YHR087W, strain rtc3, stronger effect = lower value
[9] = S. cerevisiae deletion strains, locus YJR043C, strain POL32, stronger effect = lower value
[10] = S. cerevisiae deletion strains, locus YJR075W, strain HOC1, stronger effect = lower value
[11] = S. cerevisiae deletion strains, locus YLR039C, strain RIC1, stronger effect = lower value
[12] = S. cerevisiae deletion strains, locus YLR058C, strain SHM2 (second series), stronger effect = lower value
[13] = S. cerevisiae deletion strains, locus YLR085C, strain ARP6, stronger effect = lower value
[14] = S. cerevisiae deletion strains, locus YLR262C, strain YPT6, stronger effect = lower value
[15] = S. cerevisiae deletion strains, locus YML094W, strain GIM5, stronger effect = lower value
[16] = S. cerevisiae deletion strains, locus YMR219W, strain ESC1, stronger effect = lower value
[17] = S. cerevisiae deletion strains, locus YMR263W, strain SAP30, stronger effect = lower value
[18] = S. cerevisiae deletion strains, locus YMR307W, strain GAS1, stronger effect = lower value
[19] = S. cerevisiae deletion strains, locus YNL153C, strain GIM3, stronger effect = lower value
[20] = S. cerevisiae deletion strains, locus YNL298W, strain CLA4 (second series), stronger effect = lower value
[21] = S. cerevisiae deletion strains, locus YNL322C, strain KRE1, stronger effect = lower value
[22] = S. cerevisiae deletion strains, locus YNR030W, strain Alg12, stronger effect = lower value
[23] = S. cerevisiae deletion strains, locus YPL055C, strain LGE1, stronger effect = lower value
[24] = S. cerevisiae deletion strains, locus YPL241C, strain CIN2, stronger effect = lower value
[25] = S. cerevisiae deletion strains, locus YPR135W, strain CTF4, stronger effect = lower value

Measured: normalized growth

COc1cc(C(=O)Oc2c(Cl)cc(Cl)cc2C=Nc2ccc([N+](=O)[O-])cc2C#N)cc(OC)c1OC
inactive: S. cerevisiae deletion strains, locus YAR019C, strain CDC15, stronger effect = lower value 0.988 | S. cerevisiae deletion strains, locus YBL105C, strain PKC1, stronger effect = lower value 0.972 | S. cerevisiae deletion strains, locus YBR135W, strain CKS1, stronger effect = lower value 0.969 | S. cerevisiae deletion strains, locus YBR136W, strain MEC1, stronger effect = lower value 0.988 | S. cerevisiae deletion strains, locus YBR160W, strain CDC28, stronger effect = lower value 0.974 | S. cerevisiae deletion strains, locus YDL017W, strain CDC7, stronger effect = lower value 0.974 | S. cerevisiae deletion strains, locus YDL028C, strain MPS1, stronger effect = lower value 0.977 | [1] 0.987 | S. cerevisiae deletion strains, locus YDL108W, strain KIN28, stronger effect = lower value 0.982 | S. cerevisiae deletion strains, locus YDL132W, strain cdc53, stronger effect = lower value 0.967 | S. cerevisiae deletion strains, locus YDR052C, strain DBF4, stronger effect = lower value 0.989 | S. cerevisiae deletion strains, locus YDR054C, strain cdc34, stronger effect = lower value 0.968 | S. cerevisiae deletion strains, locus YDR226W, strain ADK1, stronger effect = lower value 0.978 | S. cerevisiae deletion strains, locus YFL009W, strain cdc4, stronger effect = lower value 0.961 | S. cerevisiae deletion strains, locus YFL029C, strain CAK1, stronger effect = lower value 0.983 | S. cerevisiae deletion strains, locus YFR003C, strain YPI1, stronger effect = lower value 0.975 | S. cerevisiae deletion strains, locus YFR028C, strain CDC14, stronger effect = lower value 0.973 | S. cerevisiae deletion strains, locus YIL147C, strain SLN1, stronger effect = lower value 0.979 | S. cerevisiae deletion strains, locus YJL128C, strain PBS2, stronger effect = lower value 0.928 | S. cerevisiae deletion strains, locus YJR016C, strain ILV3, stronger effect = lower value 0.986 | S. cerevisiae deletion strains, locus YJR066W, strain TOR1 (second series), stronger effect = lower value 0.812 | S. cerevisiae deletion strains, locus YKL193C, strain SDS22, stronger effect = lower value 0.965 | S. cerevisiae deletion strains, locus YMR001C, strain CDC5, stronger effect = lower value 0.98 | S. cerevisiae deletion strains, locus YMR277W, strain FCP1, stronger effect = lower value 0.97 | S. cerevisiae deletion strains, locus YNL006W, strain LST8, stronger effect = lower value 0.991 | S. cerevisiae deletion strains, locus YNL161W, strain CBK1, stronger effect = lower value 0.98 | S. cerevisiae deletion strains, locus YNL207W, strain RIO2, stronger effect = lower value 0.981 | S. cerevisiae deletion strains, locus YNL222W, strain SSU72, stronger effect = lower value 0.975 | S. cerevisiae deletion strains, locus YOL078W, strain AVO1, stronger effect = lower value 0.975 | S. cerevisiae deletion strains, locus YOR329C, strain SCD5, stronger effect = lower value 0.971 | S. cerevisiae deletion strains, locus YPL209C, strain IPL1, stronger effect = lower value 0.976 | S. cerevisiae deletion strains, locus YPR025C, strain CCL1, stronger effect = lower value 0.963 | S. cerevisiae deletion strains, locus YPR106W, strain ISR1, stronger effect = lower value 0.971 | S. cerevisiae deletion strains, locus YPR111W, strain DBF20, stronger effect = lower value 0.945 | S. cerevisiae deletion strains, strain NNK1, stronger effect = lower value 0.979 | S. cerevisiae deletion strains, strain TSCII, stronger effect = lower value 0.98
active: S. cerevisiae deletion strains, locus YDL214C, strain PRR2, stronger effect = lower value 0.56 | S. cerevisiae deletion strains, locus YDR477W, strain SNF1, stronger effect = lower value 0.598 | S. cerevisiae deletion strains, locus YER123W, strain YCK3, stronger effect = lower value 0.352 | S. cerevisiae deletion strains, locus YER133W, strain GLC7, stronger effect = lower value 0.553 | S. cerevisiae deletion strains, locus YFR019W, strain FAB1, stronger effect = lower value 0.593 | S. cerevisiae deletion strains, locus YGR040W, strain KSS1, stronger effect = lower value 0.622 | S. cerevisiae deletion strains, locus YGR052W, strain FMP48, stronger effect = lower value 0.508 | S. cerevisiae deletion strains, locus YGR092W, strain DBF2, stronger effect = lower value 0.302 | [2] 0.324 | S. cerevisiae deletion strains, locus YHR079C, strain IRE1, stronger effect = lower value 0.371 | S. cerevisiae deletion strains, locus YHR082C, strain KSP1, stronger effect = lower value 0.497 | S. cerevisiae deletion strains, locus YHR205W, strain SCH9, stronger effect = lower value 0.429 | S. cerevisiae deletion strains, locus YJL095W, strain BCK1, stronger effect = lower value 0.408 | S. cerevisiae deletion strains, locus YJL157C, strain FAR1, stronger effect = lower value 0.565 | S. cerevisiae deletion strains, locus YJR066W, strain TOR1, stronger effect = lower value 0.366 | S. cerevisiae deletion strains, locus YKL048C, strain ELM1, stronger effect = lower value 0.765 | S. cerevisiae deletion strains, locus YKL067W, strain YNK1, stronger effect = lower value 0.558 | S. cerevisiae deletion strains, locus YKL101W, strain HSL1, stronger effect = lower value 0.654 | S. cerevisiae deletion strains, locus YKL203C, strain TOR2, stronger effect = lower value 0.678 | S. cerevisiae deletion strains, locus YLR113W, strain HOG1, stronger effect = lower value 0.458 | S. cerevisiae deletion strains, locus YLR133W, strain CKI1, stronger effect = lower value 0.543 | S. cerevisiae deletion strains, locus YLR403W, strain SFP1, stronger effect = lower value 0.439 | S. cerevisiae deletion strains, locus YML070W, strain DAK1, stronger effect = lower value 0.544 | S. cerevisiae deletion strains, locus YMR205C, strain PFK2 (second series), stronger effect = lower value 0.59 | S. cerevisiae deletion strains, locus YNL020C, strain ARK1, stronger effect = lower value 0.503 | S. cerevisiae deletion strains, locus YNL183C, strain NPR1, stronger effect = lower value 0.465 | S. cerevisiae deletion strains, locus YNL307C, strain MCK1 (second series), stronger effect = lower value 0.5 | S. cerevisiae deletion strains, locus YOL136C, strain PFK27, stronger effect = lower value 0.492 | S. cerevisiae deletion strains, locus YOR061W, strain CKA2, stronger effect = lower value 0.439 | S. cerevisiae deletion strains, locus YOR119C, strain RIO1, stronger effect = lower value 0.549 | S. cerevisiae deletion strains, locus YOR231W, strain MKK1, stronger effect = lower value 0.46 | S. cerevisiae deletion strains, locus YPL031C, strain PHO85, stronger effect = lower value 0.572 | S. cerevisiae deletion strains, locus YPL153C, strain RAD53, stronger effect = lower value 0.581 | S. cerevisiae deletion strains, locus YPL204W, strain HRR25, stronger effect = lower value 0.548 | S. cerevisiae deletion strains, locus YPL256C, strain CLN2, stronger effect = lower value 0.431

COC(=O)c1cc(OC)c(OC)cc1NS(=O)(=O)c1ccc(C)cc1
inactive: [3] 1.01 | [4] 0.996 | [1] 0.994 | [5] 0.933 | [6] 1.01 | [7] 0.989 | [2] 0.959 | [8] 1 | [9] 0.985 | [10] 0.991 | S. cerevisiae deletion strains, locus YKL190W, strain CNB1, stronger effect = lower value 1 | [11] 0.961 | [12] 1.01 | [13] 1.03 | [14] 0.891 | [15] 1.03 | [16] 1 | [17] 0.971 | [18] 0.959 | [19] 0.987 | [20] 0.962 | [21] 1 | [22] 0.996 | [23] 0.894 | [24] 1.01 | [25] 0.93 | S. cerevisiae strains, strain wild type, stronger effect = lower value 0.99

COC(=O)c1ccc([N+](=O)[O-])cc1Cl
inactive: [3] 0.991 | [4] 0.998 | S. cerevisiae deletion strains, locus YCL061C, strain MRC1, stronger effect = lower value 1 | [1] 0.989 | S. cerevisiae deletion strains, locus YDL134C, strain PPH21, stronger effect = lower value 0.983 | [5] 0.923 | [6] 0.988 | [7] 0.993 | [2] 0.989 | [8] 1.01 | S. cerevisiae deletion strains, locus YJL187C, strain SWE1, stronger effect = lower value 0.991 | [9] 1.02 | [10] 0.996 | [11] 0.983 | [12] 0.983 | [13] 0.881 | [14] 1 | [15] 0.964 | [16] 0.992 | [17] 0.992 | [18] 1.05 | S. cerevisiae deletion strains, locus YNL128W, strain TEP1, stronger effect = lower value 0.985 | [19] 1.01 | [20] 0.97 | [21] 1 | [22] 1.01 | S. cerevisiae deletion strains, locus YOL006C, strain TOP1, stronger effect = lower value 0.756 | [23] 0.95 | [24] 0.992 | [25] 1.03
